In all, about 360,000 compounds went through this assay and about 10,000 (2.8%) were called active. Not shown: some 4% with an inconclusive outcome. Calls follow the shape of the dose curve; as a rule, active = well fitted inhibition curve with a large enough effect; inconclusive = small, poorly fitted or top-dose-only effect; inactive = flat fitted curve, though single readings scatter. The full list was thinned out, with actives kept by preference.
% is scaled to controls: 0 for no effect and ±100 for the full control effect; potency is read from the fitted curve at half-maximal effect.

In this assay the target is Serine/threonine-protein kinase PLK1 (Homo sapiens) (UniProt P53350). In words: qHTS for Inhibitors of PLK1-PDB (polo-like kinase 1 - polo-box domain): Primary Screen. Also: nearly all actives have a fitted effect of over 65% in size. As to max response, negative = inhibition: series mostly up to about 57 µM. Conditions: Plk1 PBD binding of FITC phosphopeptide, fluorescence polarization. A general note: qHTS replaces the single test concentration by a dilution series.
Sequence of Serine/threonine-protein kinase PLK1 (Homo sapiens) (P53350 whole entry, looked up, the tested form may be a part): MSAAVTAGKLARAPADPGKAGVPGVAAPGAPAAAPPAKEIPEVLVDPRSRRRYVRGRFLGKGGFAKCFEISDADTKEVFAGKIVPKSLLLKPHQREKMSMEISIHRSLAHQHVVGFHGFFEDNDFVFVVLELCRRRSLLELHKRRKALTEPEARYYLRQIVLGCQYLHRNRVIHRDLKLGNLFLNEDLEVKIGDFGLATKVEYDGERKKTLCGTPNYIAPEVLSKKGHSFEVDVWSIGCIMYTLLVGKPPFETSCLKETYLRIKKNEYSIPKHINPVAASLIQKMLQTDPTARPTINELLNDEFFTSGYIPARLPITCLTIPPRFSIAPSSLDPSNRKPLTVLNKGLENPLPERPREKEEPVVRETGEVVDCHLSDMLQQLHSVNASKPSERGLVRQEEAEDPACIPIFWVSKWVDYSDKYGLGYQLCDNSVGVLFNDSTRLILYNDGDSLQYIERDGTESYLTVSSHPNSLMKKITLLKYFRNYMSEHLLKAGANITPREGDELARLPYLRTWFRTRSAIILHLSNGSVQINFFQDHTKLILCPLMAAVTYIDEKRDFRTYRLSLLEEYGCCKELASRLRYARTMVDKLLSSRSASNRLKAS
Turning to `NC(CSC(c1ccccc1)(c1ccccc1)c1ccc(-c2ccccc2)cc1)C(=O)O` (stereo unspecified), the max response, negative = inhibition is -12.6% (inactive).
Take `O=C(CCN1CCN(c2ccccc2)CC1)NNC(=S)Nc1ccccc1`: the max response, negative = inhibition is 2.64% (inactive).
For `O=C(Oc1ccc(F)cc1)N1CCOCC1`, the max response, negative = inhibition is -11.5% (inactive).
`CC(C(=O)O)N1C(=O)c2cccc3cccc1c23` (stereo unspecified): the max response, negative = inhibition is -10.8% (inactive).
In the case of `Cc1oc(-c2ccccc2Cl)[n+]([O-])c1C`, the max response, negative = inhibition is -3.14% (inactive).
On to `CCN(C(=O)Nc1cccc2ccccc12)c1ccccc1`, for which the max response, negative = inhibition is -4% (inactive).
In the case of `CC1CCN(C(=O)c2ccc(S(=O)(=O)Cc3cc(F)ccc3F)c([N+](=O)[O-])c2)CC1`, the Potency was 15 µM (active).
As to `COc1cc(C(O)c2nc(-c3cnn(C)c3)cs2)ccc1F` (stereo unspecified), the max response, negative = inhibition was -2.35% (inactive).
Take `COc1ccc(/C=N/N=C2/C(=O)Nc3ccccc32)cc1O`: the Potency is 23.8 µM (active).
For the molecule `O=C(N/N=C/c1cccc(Br)c1)c1ccc(N2CCCC2=O)cc1`, the Potency is 26.7 µM (active).
Regarding `Cc1ccc(S(=O)(=O)N2[C@@H](c3cccc(Cl)c3)C(C(=O)O)=CC[C@H]2c2ccc(Cl)c(Cl)c2)cc1`, the Potency is 21.2 µM (active).
Regarding `COc1ccc(C(C#N)=C2C=CC(=NO)c3ccccc32)cc1`, the max response, negative = inhibition was -0.254% (inactive).
Still for that read-out and setting: the result for `CC(=O)N1Cc2cc(C(=O)NCc3cccc(F)c3)nc(-c3cccc(C4=CCCCC4)c3)c2[C@H]1CCO` reads -9.42% (inactive).
As to `CC1=NN(c2ccc(Cl)c(C(=O)O)c2)C(=O)/C1=C/c1ccc(-c2ccccc2[N+](=O)[O-])o1`, the Potency is 0.844 µM (active).
As to `COc1ccc(NC(=O)C2(C)Cc3c(-c4cccc(NC(C)=O)c4)ccnc3O2)cc1OC` (stereo unspecified), the max response, negative = inhibition was -12.3% (inactive).
On to `CC1(C(=O)Nc2cccnc2)Cc2c(-c3ccccc3)ccnc2O1` (stereo unspecified), for which the max response, negative = inhibition was -6.2% (inactive).
Regarding `CCOc1cc(C(=O)OCC(=O)Nc2cccc(C)c2)ccc1OCC(=O)N1CCOCC1`, the max response, negative = inhibition was -7.2% (inactive).
`COc1ccccc1-n1c(SCC(=O)Nc2ccc(Cl)cc2)nc(O)c(Cc2ccccc2)c1=O`: the max response, negative = inhibition is -10.5% (inactive).
Take `CCCCN1C(=O)/C(=C(/C#N)C(N)=O)c2ccccc21`: the max response, negative = inhibition is -17.1% (inactive).
With `Cc1cnc(NC(=O)CSc2nnc(-c3ccc(Cl)cc3Cl)n2N)s1`, the Potency is 23.8 µM (active).
Consider `O=C(Nc1ccccc1-c1ccccc1)c1ccccc1[N+](=O)[O-]`, for which the max response, negative = inhibition was -3.58% (inactive).
For the molecule `CN(C)c1nc(Nc2ccc(Cl)c(Cl)c2)nc(N(C)C)n1`, the Potency is 2.99 µM (active).
For the molecule `Nc1nc(SCC(=O)NNc2c(Cl)cc(Cl)cc2Cl)n[nH]1`, the Potency was 18.9 µM (active).
Regarding `CC(C)CN1CCC1(C)C(=O)Nc1ccc(OC(F)F)cc1` (stereo unspecified), the max response, negative = inhibition is -0.833% (inactive).
`CN1CCN(C(=O)c2ccc(-c3ccc(Br)cc3)o2)CC1`: the max response, negative = inhibition was -2.57% (inactive).
In the case of `CCN(CC)C(=O)C1=C(C)N(Cc2ccc(F)cc2)C(=O)C(CC(=O)NC2CCCC2)C1` (stereo unspecified), the max response, negative = inhibition was 3.61% (inactive).
Regarding `Cc1ccc2nc(SCc3nnc(-c4ccccc4[N+](=O)[O-])o3)c(C#N)cc2c1`, the max response, negative = inhibition was -9% (inactive).
For `O=C(NC(c1ccc(Cl)cc1)c1cnccn1)C1CCN(Cc2ccc(Cl)cc2)CC1` (stereo unspecified), the max response, negative = inhibition was 2.32% (inactive).
With `Cc1cccc(CNC(=O)c2sc(=O)n(Cc3ccccc3C)c2C)c1`, the max response, negative = inhibition was -6.16% (inactive).
Still for that read-out and setting: the result for `O=C(Nc1ccc(Cl)cn1)c1ccccc1-c1ccccc1` reads -6.02% (inactive); that for `O=C(CNC(=O)N1CC(=O)Nc2ccccc21)Nc1ccc(Br)cc1F`, -4.26% (inactive).
On the same count and under the same terms, the result for `CCn1c(SCC(=O)c2ccc(Cl)s2)nnc1-c1cccs1` reads -17.2% (inactive).
On to `CCOC(=O)[C@]12CCC=C1N(Cc1ccccc1)C(=O)[C@H](CC(=O)N1CCCC1)C2`, for which the max response, negative = inhibition was -1.56% (inactive).
Take `O=C(NCc1ccccn1)[C@@H]1CCCN1C(=O)[C@@H]1CCCN1C(=O)c1ccccc1`: the max response, negative = inhibition was -3.01% (inactive).
Consider `CCCCOC(=O)Cn1c(=N)n(CCN(CC)CC)c2ccccc21`, for which the Potency was 21.2 µM (active).
With `CC1CC(C)CN(C(=O)C2CC(=O)N(c3ccc(F)cc3)C2)C1` (stereo unspecified), the max response, negative = inhibition is -7.49% (inactive).
For the molecule `CCOC(=O)c1c(N)sc2c1CCCC2=O`, the max response, negative = inhibition is -6.68% (inactive).
Turning to `COC(=O)C1=C(N)Oc2cc(C)oc(=O)c2C1c1cccnc1` (stereo unspecified), the max response, negative = inhibition is -10.6% (inactive).
As for `CCc1nc2c(OCCOc3ccccc3)cccn2c1N(C)C(=O)c1ccc(OC)cc1`, the max response, negative = inhibition is -8.42% (inactive).
As for `O=C(COC(=O)c1ccc(O)cc1)Nc1nccs1`, the max response, negative = inhibition is -1.48% (inactive).
Same read-out and setting: the result for `COc1cc(OC)c(C(=O)N2CCCC2)cc1OC` reads -4.54% (inactive); that for `CCCCC(=O)NC(c1ccc(OC)c(OC)c1)c1ccc2cccnc2c1O` (stereo unspecified), -4.18% (inactive).
`CCOP(=O)(OCC)C(Cc1ccccc1)N=C(c1ccccc1)c1ccccc1` (stereo unspecified): the max response, negative = inhibition was -2.76% (inactive).
Still for that read-out and setting: the result for `Cc1ccc(S(=O)(=O)CC(=O)Nc2sc(C)c(C)c2C(N)=O)cc1` reads -9.45% (inactive).
On to `COc1ccc(CN2CCC(C)(Oc3cccc(F)c3)C2)c2ccccc12` (stereo unspecified), for which the max response, negative = inhibition is -19.3% (inactive).
Same read-out and setting: the result for `Cc1ccnc(NS(=O)(=O)c2ccc(NC(=O)c3oc4ccccc4c3C)cc2)n1` reads -5.87% (inactive).
On to `COc1cccc(NC(=O)Cn2cnc3sc(C)c(S(=O)(=O)N4CCN(C)CC4)c3c2=O)c1`, for which the Potency was 8.44 µM (active).
Take `CCOC(=O)C1(C)CCCN(C(=O)c2ccc(F)c(Cl)c2)C1` (stereo unspecified): the max response, negative = inhibition was -9.56% (inactive).
Turning to `CN1CCN(C(=O)c2ccc(-c3cc4nc(NCc5cccnc5)n(C)c(=O)c4s3)cc2)CC1`, the max response, negative = inhibition was -24.5% (inactive).
Take `O=C(Nc1ccc(N2CCOCC2)cc1)c1cccc2c(-c3ccc(F)c(F)c3)coc12`: the max response, negative = inhibition is -15% (inactive).
For the molecule `Cn1c(=O)c([N+](=O)[O-])c(Oc2ccccc2)c2ccccc21`, the Potency is 23.8 µM (active).
Consider `COc1ccccc1NC(=O)C1=C(C)NC(=O)NC1c1ccc(C)s1` (stereo unspecified), for which the max response, negative = inhibition was -4.66% (inactive).
In the case of `CCN1C(=O)[C@@H]2[C@@H]3CN(S(=O)(=O)c4ccccc4C)[C@@H](c4ccc(Cl)cc4)[C@@H]3C(=O)C[C@@H]2C1=O`, the max response, negative = inhibition was -4.29% (inactive).
On to `O=C(N/N=C/c1cc2c(cc1Br)OCO2)C1COc2ccccc2O1` (stereo unspecified), for which the max response, negative = inhibition was 6.15% (inactive).
Regarding `Cc1nc2ccc(NC(=S)N3CCC(C)CC3)cc2nc1C`, the max response, negative = inhibition was 0.665% (inactive).
`Cc1sc2ncn(CC(=O)NCCCC(=O)N(C)Cc3ccccc3)c(=O)c2c1C`: the Potency was 26.7 µM (active).
With `Cc1[nH]c2ccccc2c1C(=O)c1cc([C@H](NC(=O)OC(C)(C)C)C(C)C)sc1N`, the max response, negative = inhibition is -13.9% (inactive).
Consider `COC(=O)c1cc(N2CCNCC2)nc2ccccc12`, for which the Potency is 23.8 µM (active).
Take `Cc1ccc(S(=O)(=O)NN=C2CC(C)(C)CC(=O)C2(C)C)cc1`: the max response, negative = inhibition was -5.23% (inactive).
`CCc1nc2ccc(C(=O)N(C)Cc3ccco3)cn2c1N(C)C(=O)Cc1ccccc1`: the max response, negative = inhibition is -2.7% (inactive).
`O=C(O)COc1nsnc1N1CCOCC1`: the max response, negative = inhibition was -5.74% (inactive).
The same measure, in the same setting: next, `COc1ccc(CC(N)c2csc(NC(=O)NC(c3ccccc3)c3ccccc3)n2)cc1` (stereo unspecified): -3.78% (inactive).
On to `O=C(NN=Cc1ccccc1O)NN=Cc1ccccc1O`, for which the max response, negative = inhibition was -11.7% (inactive).
Consider `CC(C)OC(=O)CC(=O)CC(O)c1cccc([N+](=O)[O-])c1` (stereo unspecified), for which the max response, negative = inhibition is -7.74% (inactive).
In the case of `CN1OC[C@@H]2CN(C(=O)c3cccc4ccccc34)[C@H](c3ccc(N4CCCCC4)cc3)C[C@@H]21`, the max response, negative = inhibition is -3.91% (inactive).
As to `COCCCNC(=O)CN1CCN(Cc2ccccc2Cl)C1=O`, the max response, negative = inhibition was -7.04% (inactive).
The same measure, in the same setting: next, `CC(=O)Nc1cccc(-c2cc3nc(NCc4cccnc4)n(C)c(=O)c3s2)c1`: -0.405% (inactive); `COCC(C)NC(=O)c1ccc(Cl)c(Cl)c1` (stereo unspecified): -9.11% (inactive); `CCCCc1nc2ccc(F)cc2cc1C`: -7.86% (inactive).
`CCCCCCn1c(SCC(=O)c2ccccc2)nc2c1c(=O)[nH]c(=O)n2C`: the max response, negative = inhibition was -19.2% (inactive).
On to `Cc1cccc(C)c1NC(=O)C1CCCN1C(=O)OC(C)(C)C` (stereo unspecified), for which the Potency was 23.8 µM (active).
With `CCOc1ccc(NC(=O)c2cc(C)nc3ccccc23)cc1`, the max response, negative = inhibition is -0.67% (inactive).
For the molecule `Cc1c(Br)cc(C(=O)N2CCCCCC2)c(C)c1C`, the max response, negative = inhibition was -5.8% (inactive).
Regarding `Cc1ccccc1-c1n[nH]c(=S)n1/N=C/c1ccc(-c2ccccc2Br)o1`, the max response, negative = inhibition is -17.2% (inactive).
On to `Cc1cccc(C)c1-n1nnnc1C(CCc1ccccc1)N1CCN(C/C=C/c2ccccc2)CC1` (stereo unspecified), for which the max response, negative = inhibition was -10.6% (inactive).
`COc1cc(C(=O)CCc2ccc3c(c2)OCO3)cc(OC)c1OC`: the max response, negative = inhibition was -9.68% (inactive).
For `O=C(CSc1nnnn1C1CCCC1)N1CCCCC1`, the max response, negative = inhibition was -1.23% (inactive).
Turning to `Cc1ccc(Cl)c(OCC(=O)N2CCc3ccccc3C2)c1`, the max response, negative = inhibition was -3.49% (inactive).
`COc1ccc(C(C[N+](=O)[O-])n2nc(C)cc2C)cc1` (stereo unspecified): the Potency was 26.7 µM (active).
As for `COCc1c(N)c(C)nc(Cl)c1C#N`, the Potency was 18.9 µM (active).
As to `C[C@@H]1CN([C@H](C)CO)C(=O)CCCn2cc(nn2)CO[C@H]1CN(C)S(=O)(=O)c1ccc(Oc2ccccc2)nc1`, the max response, negative = inhibition was -19.7% (inactive).
With `O=C(NCc1ccc(F)cc1F)[C@@H]1CCCN1C(=O)[C@@H]1CCCN1C(=O)c1cccc(Cl)c1`, the max response, negative = inhibition was -3.81% (inactive).
Turning to `COC(=O)[C@@]1(Cc2ccc(F)cc2)[C@H]2c3cc(C(=O)N(C)C)n(CCc4c[nH]c5ccc(OC)cc45)c3C[C@H]2CN1C(=O)c1ccccc1`, the max response, negative = inhibition is -0.876% (inactive).
For `Cc1[nH][nH]c(=O)c1C(c1ccc(-c2ccc(Cl)cc2)o1)c1c(C)[nH][nH]c1=O`, the Potency is 26.7 µM (active).
On to `COc1cc(/C=C2\C(=N)N3N=C(CC(=O)N4CCOCC4)SC3=NC2=O)cc(OC)c1OC`, for which the max response, negative = inhibition is -14.2% (inactive).
As to `Cc1cn([C@H]2C[C@H](O)[C@@H](/C=C/C(=O)NCCCc3ccccc3)O2)c(=O)[nH]c1=O`, the max response, negative = inhibition is -13.1% (inactive).
